Rows were chosen to be rich in hits. Some 5.7% of all compounds tested hit in one or more screens of this group.
GLP1R cytotox: cytotoxicity in counter-screen for GLP-1R inverse agonists. Potency, µM (titrated, usually from 38.3 µM), for the others: at the top dose activity change, negative = inhibition, hits mostly inhibitors. HEK293 cAMP-luciferase reporter cells, luminescence, 24 h. 410,000 tested, 0.13% active;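 further: loss of luciferase light is scored as toxicity; potency means the concentration at half of the fitted maximal effect; on the % scale 0 is the no-effect control and ±100 the full control effect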
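Seeding density was 200 cells/uL; after overnight-length (12 h) culture, 23 nL compounds went on for 24 h at 37 °C. Readout used a luciferase detection reagent, luminescence taken after 12 min at room temperature.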
ClpP mod: qHTS Assay for Activators of ClpP; ATP-dependent Clp protease proteolytic subunit (Bacillus subtilis (strain 168)), P80244; purified B. subtilis ClpP, FRET peptide cleavage, 20 min; Potency, µM (doses to about 57.5 µM), inactives show at the highest dose activity change, negative = active; 340,000 tested, 1.9% active; AID 651965, 2013; active means well fitted falling curve with a large enough effect; inconclusive means small, poorly fitted or top-dose-only effect; inactive means no such curve, though single readings can be large or run the other way; further: potency means the concentration at half of the fitted maximal effect; the source files actives as falling curves though it sought activators and does not explain the sign; nearly all actives have a fitted effect of over 65% in size
Target sequence (P80244 whole entry, looked up): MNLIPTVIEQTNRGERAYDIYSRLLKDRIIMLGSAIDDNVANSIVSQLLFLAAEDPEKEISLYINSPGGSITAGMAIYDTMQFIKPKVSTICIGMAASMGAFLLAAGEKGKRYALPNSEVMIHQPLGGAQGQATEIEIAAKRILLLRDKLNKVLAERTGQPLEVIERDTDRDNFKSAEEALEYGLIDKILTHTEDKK
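ClpP 10 microg/mL final, pH 8 Tris/KCl buffer with BSA, glycerol, Tween-20; compound pinned in; FRET-FV substrate; RT 20 min; Ex320/Em430; ΔFRET vs ADEP 5.8 microM, DMSO, no enzyme.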
DRD3 agonist: D3 dopamine receptor (human) agonism. D3R DiscoveRx beta-arrestin cells, luminescence, 90 min. max activation, %. 410,000 tested, 0.58% active; in the data active means max activation above about 30%; further: 0% is about no effect
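Cells at 1500/well, incubated overnight, then treated with pinned compounds (dopamine as control) for 90 min at 37 degrees C. DiscoveRx reagent added for 30 - 60 minutes at room temperature; luminescence read.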
GLP-1R inv ag: inverse agonists of human GLP-1 receptor | P43220 | HEK293 GLP-1R CRE-luciferase, luminescence, 24 h; GLP-1R form is constitutively active | Potency, µM (highest dose often 38.3 µM), for the others: at the top dose activity change, negative = inhibition, actives largely listed as inhibitors | 410,000 tested, 1.6% active | AID 624417; further: potency means the concentration at half of the fitted maximal effect; on the % scale 0 is the no-effect control and ±100 the full control effect; nearly all actives have a fitted effect of over 55% in size
Target sequence (P43220 whole entry, looked up): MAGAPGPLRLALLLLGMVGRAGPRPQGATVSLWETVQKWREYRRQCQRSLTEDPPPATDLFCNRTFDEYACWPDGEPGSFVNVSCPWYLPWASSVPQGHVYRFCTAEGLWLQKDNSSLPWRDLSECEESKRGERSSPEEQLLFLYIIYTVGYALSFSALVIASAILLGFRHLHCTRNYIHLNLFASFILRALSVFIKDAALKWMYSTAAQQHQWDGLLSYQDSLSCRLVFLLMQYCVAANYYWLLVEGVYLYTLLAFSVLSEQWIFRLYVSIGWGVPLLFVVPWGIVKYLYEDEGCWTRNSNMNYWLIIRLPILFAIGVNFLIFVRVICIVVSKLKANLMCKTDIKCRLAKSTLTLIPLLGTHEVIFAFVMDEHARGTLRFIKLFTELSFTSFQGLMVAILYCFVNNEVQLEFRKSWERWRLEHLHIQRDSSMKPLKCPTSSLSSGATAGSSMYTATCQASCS
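Readout was luciferase luminescence, measured 12 min after detection reagent at room temperature. Beforehand, GLP-1R reporter HEK293 cells had sat 12 h, then received compounds for 24 hr at 37 deg C.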
GLP1R ag: agonists of human GLP-1 receptor | AID 624172 | P43220 | 380,000 tested, 0.007% active | Potency, µM (titrated, usually from 45.6 µM), for the others: at the highest dose activation, most hits filed as activators | HEK293 GLP-1R CRE-luciferase, luminescence, 4-6 h; cells express a hypersensitive GLP-1R form; further: potency means the concentration at half of the fitted maximal effect; % of control where 0% means no effect
D3 antag: antagonists of human D3 dopamine receptor | P35462 | D3R cells, DiscoveRx beta-arrestin luminescence, antagonist mode; stronger effect = lower value | 360,000 tested, 2.5% active | max response, negative = inhibition, %; in the data active means max response below about -50%; inconclusive means no clear call, values can overlap the other calls; further: on the % scale 0 is the no-effect control and ±100 the full control effect
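Cells expressing the human receptor were seeded at 1500 cells/well, incubated overnight at 37 degrees C in 5% CO2, then exposed to library compounds with dopamine controls for 90 minutes at 37 degrees C before luminescent detection.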
Starred values were filed as active, the others as inactive; ? = inconclusive; . = no result given. Unless noted, the call rests on the fitted dose curve; in most records, active means well fitted curve in the direction sought with a large enough effect; inconclusive means small, poorly fitted or top-dose-only effect, or another doubt; inactive means no such curve, though single readings can be large; an effect the other way counts as inactive or inconclusive.

SMILES	GLP1R cytotox	ClpP mod	DRD3 agonist	GLP-1R inv ag	GLP1R ag	D3 antag
Cc1cccc(NC(=S)NC2CCCC2)n1	?	2%	-1	4.5µM*	9%	-3
COc1ccc2cc3cc(C(=O)NCc4ccc5c(c4)OCO5)oc3nc2c1	-12%	14µM*	2	47%	-2%	18
CCCCCc1c(-c2ccc(Br)cc2)ncn1CCc1ccccc1OC	?	0%	19	?	-3%	0
Cc1ccc(NC(=O)CN2C(=O)CSc3ccc(S(=O)(=O)N4CCCC4)cc32)c(C)c1	10%	-4%	-11	-17%	.	.
CCN(CC(=O)NCc1ccc(F)cc1)C(=O)Cc1ccc(OC)cc1	-2%	16µM*	-22	-13%	3%	5
COc1ccccc1NC(=O)c1cc2c(=O)n(C)c3ccccc3c2n1C	8%	?	-3	9%	8%	-14
CCOC(=O)N1CCN(Cc2cc(Cl)c3cccnc3c2O)CC1	?	.	-11	?	24%	-55*
O=C1CCC(C(=O)N2CCN(c3cnccn3)CC2)CN1CCc1ccccc1 (stereo unspecified)	-1%	-21%	-6	13%	0%	-8
COC(=O)CCCn1cc(CN2CC(N3CCN(Cc4cccc(C)c4)CC3)CS2(=O)=O)nn1 (stereo unspecified)	5%	1%	-6	0%	13%	?
O=C(NCC1CC1)c1cc2c(c(-c3cccc(-c4ccccc4F)c3)n1)[C@@H](CCO)N(C(=O)CC1CC1)C2	-8%	0%	-11	?	9%	-8
Cc1ccc(-c2nc3ncccc3o2)cc1NC(=O)COc1ccccc1	-8%	32µM*	4	8%	3%	?
Fc1ccc(OCCCCCN2CCCC2)cc1	5%	1%	-25	-17%	-3%	-17
CCCS(=O)(=O)c1nc(S(=O)(=O)c2ccc(C)cc2)c(N2CCN(C)CC2)s1	-7%	1%	-17	0%	-4%	-61*
CCC[N+](C)(C)c1ccc(/C=C/c2ccnc3ccccc23)cc1	.	1%	.	.	.	.
C=C[C@]1(C)C[C@@H](OC(=O)CSCCN(CC)CC)[C@]2(C)[C@H](C)CC[C@]3(CCC(=O)[C@H]32)[C@@H](C)[C@@H]1O	.	.	-24	.	.	.
CC(C)(C)c1ccc(SC2=C[C@@]3(O)CC[C@@H](O)[C@@](Sc4ccc(C(C)(C)C)cc4)(C2=O)[C@H]3O)cc1	?	2%	8	?	-8%	23
CCCN(CCC)S(=O)(=O)c1ccc(C(=O)Nc2nnc(CSC)o2)cc1	-14%	0%	2	-17%	-7%	-99*
Cc1ccc(C2CC(c3ccccc3)=NN2c2ccccc2)o1 (stereo unspecified)	73%	25µM*	-3	?	3%	2
CCC/C=C/c1ccc(CN2C(C(C)C)C(=O)N(Cc3cn(CCC4OCCO4)nn3)CCS2(=O)=O)cc1 (stereo unspecified)	-28%	-1%	4	10µM*	3%	-6
CN(C)CCN1CCN(C2CN(Cc3cn(Cc4ccccc4)nn3)S(=O)(=O)C2)CC1 (stereo unspecified)	-1%	-5%	1	18%	-3%	-10
CN(c1ccccc1C(=O)Nc1ccc2c(c1)n(C)c(=O)n2C)S(C)(=O)=O	-3%	-2%	-6	11%	18%	8
COc1cccc(/C=C/C(=O)OCC(=O)Nc2cc(C(F)(F)F)ccc2Cl)c1	14%	35µM*	-8	13%	6%	-11
COc1cccc(C(=O)NCC(c2cccs2)N2CCc3ccccc32)c1 (stereo unspecified)	8%	-3%	-1	?	5%	17
CC(C)(C)c1ccc(Cn2nnc3c(=O)[nH]c(C4CCN(C(=O)c5ccco5)CC4)nc32)cc1	-4%	0%	32*	?	21%	8
O=c1cc(CN2CCN(C/C=C/c3ccccc3)CC2)c2cc(O)ccc2o1	?	-3%	-11	?	2%	-62*
SMILES	GLP1R cytotox	ClpP mod	DRD3 agonist	GLP-1R inv ag	GLP1R ag	D3 antag
O=C(c1ccc(=O)oc1)N1CCOCC1	-6%	32µM*	-1	0%	0%	-21
COc1cc(NC(=O)Nc2nnc(N3CCCCCC3)s2)cc(OC)c1	-19%	2%	5	10%	.	.
CNC(=S)N/N=C/c1c2ccccc2c(Cl)c2ccccc12	3.5µM*	.	1	7.9µM*	0%	2
Cc1cccc(N(Cc2cc(=O)[nH]c3ccccc23)C(=O)CCl)c1	-17%	-20%	0	2.5µM*	-10%	11
CCN(C(=O)CCS(=O)(=O)c1cc2[nH]c(=O)c(=O)[nH]c2cc1C)c1ccccc1	6%	32µM*	-9	4%	.	.
C=CCn1c(Cc2cccs2)nnc1SCC(=O)c1cccc(Br)c1	-9%	1%	-10	5.6µM*	6%	-19
Cc1cccc(CSCCNC(=S)Nc2ccccc2)c1	?	25µM*	-5	?	0%	-7
CC1CCN(S(=O)(=O)c2ccc3c(c2)oc(=O)n3CC(=O)NCc2ccc(F)cc2)CC1	-23%	-3%	-4	?	.	.
Cn1cc(CNCc2cn(C)nc2-c2ccc(C3CCCCC3)cc2)cn1	0%	.	-3	7.9µM*	19%	0
CC(C)(C)[C@@H]1COC(=O)[C@H](Cc2ccc(F)cc2)C/C=C\C[C@@H](CC(=O)N(CCO)Cc2ccccc2)C(=O)N1	-60%	0%	42*	?	-1%	28
Cc1ccc(SCc2nc(-c3ccc(C(=O)NCCc4ccc(Cl)cc4)cc3)oc2C)cc1	3%	-1%	-7	9%	.	.
COC(=O)c1ccccc1NC(=O)NC1CC1	1%	-6%	1	5%	-2%	1
N#Cc1c(SCC(=O)O)nc(-c2ccccc2)c2c1CCCC2	1%	-2%	2	-20%	-14%	?
Cc1ccc(OCC(=O)N(Cc2ccccc2)C(C)(C)C)c([N+](=O)[O-])n1	27%	-2%	-4	7%	4%	17
CC(=O)COc1ccc(-c2csnn2)cc1	-7%	.	-1	10%	6%	-24
COC(=O)C1=CN(C2CC2)C=C(C(=O)OC)C1c1ccc(C(F)(F)F)cc1	50%	.	-3	?	7%	-28
CCc1cccc(C)c1NC(=O)Cn1nnc(-c2nc(-c3ccccc3F)no2)c1N	1%	-3%	1	1%	.	.

Screens: PubChem, National Center for Advancing Translational Sciences (NCATS)
